# Reference: PubChem BioAssay AID2546 (National Center for Advancing Translational Sciences (NCATS), 2010)
# The whole screen tested about 310,000 compounds, of which about 11,000 (3.5%) were called active. Not shown: some 8% with an inconclusive outcome. The full list was thinned out, with actives kept by preference. A number with no mark means an inactive call. Calls follow the shape of the dose curve; as a rule, active = well fitted inhibition curve with a large enough effect; inconclusive = small, poorly fitted or top-dose-only effect, or effect the other way; inactive = flat fitted curve, though single readings scatter.
# Assay: VP16 counterscreen qHTS for inhibitors of ROR gamma transcriptional activity;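 also: Gal4-VP16 expression switched on by copper sulfate through the metallothionein promoter; nearly all actives have a fitted effect of over 50% in size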
# Settings: Drosophila S2 Gal4-VP16 UAS-luciferase, luminescence, 20 h; series mostly up to 53.6 µM; activity, negative = inhibition: at the top concentration
# Source text: NIH Molecular Libraries Probe Production Network [MLPCN]
# NIH Chemical Genomics Center [NCGC]
# Assay Provider: Dan Littman, New York University
# The retinoic acid-related orphan receptor (ROR) gamma is a transcription factor that has a central role in the differentiation of Th17 cells, a subset of T helper cells that secrete the inflammatory cytokines IL-17, IL-17F, and IL-22. Th17 cells have been implicated in graft versus host disease, autoimmune disease and asthma. ROR gamma is induced in naive T helper cells in the presence of TGF-beta combined with IL-6, IL-21, or IL-23, and thereafter directs the expression of the Th17 lineage cytokines. To identify nonspecific inhibitors, a Drosophila Schneider cell line was stably transfected with two vectors: a gene expressing a fusion of the Gal4 DNA binding domain and VP16 transactivation domain under the control of the metallothionine promoter and a Photinus luciferase reporter regulated by the Gal4 binding site enhancer, UAS. […] Small molecule inhibitors that inhibit components common to the RORgt and VP16 assays, such as the Gal4 DNA binding domain or the UAS luciferase reporter, will be active in both assays and thus scored as nonspecific.
# For screening, 600 cells in 4 uL/well were dispensed into white solid 1536-well plates (Grenier) using a solenoid-based dispenser. Following transfer of 23 nL compound or DMSO vehicle by a pin tool, the plates were incubated 1 hr at ambient temperature, and 1 uL/well copper sulfate (700 uM final concentration) was added. The plates were centrifuged 15 s at 1000 RPM and incubated 20 hr at ambient temperature. After addition of 1.5 uL Photinus luciferase detection reagent, the plates were incubated 10 min at ambient temperature and then read by a ViewLux (Perkin Elmer) to detect luminescence.
# % is scaled to controls: 0 for no effect and ±100 for the full control effect; potency is read from the fitted curve at half-maximal effect.
SMILES,"activity, negative = inhibition",Potency
CC(C)(Cc1c[nH]c2ccc(Cl)cc12)NCCOc1ccccc1OCC1CC1,,15.8 µM (active)
C[C@@H]1C[C@H]2CC[C@H](O2)[C@H](C)C(=O)O[C@@H](C)C[C@@H]2CC[C@@H](O2)[C@@H](C)C(=O)O[C@H](C)C[C@H]2CC[C@H](O2)[C@H](C)C(=O)O[C@@H](C)C[C@@H]2CC[C@@H](O2)[C@@H](C)C(=O)O1,,1 µM (active)
CN[C@@H]1C[C@H]2O[C@@](C)([C@@H]1OC)n1c3ccccc3c3c4c(c5c6ccccc6n2c5c31)C(=O)NC4,-1.08% [at 10 µM],
O=C1CCc2cccc3c2N1CC3,-7.75%,
COc1cccc(N2C(=O)NC(=O)/C(=C\c3ccc([N+](=O)[O-])s3)C2=O)c1,-11.7%,
CCCCC/C=C\C/C=C\C/C=C\C=C\[C@H](CCCC(=O)O)OO,-1.54%,
c1csc(CN2CCCC3(CCNCC3)C2)n1,5.75%,
N[C@H](Cc1o[nH]c(=O)c1Cl)C(=O)O,-10.8%,
C[C@H]1C/C=C/[C@@H]2[C@@H]3O[C@]3(C)[C@@H](C)[C@H]3[C@H](Cc4ccccc4)NC(=O)[C@]32OC(=O)O/C=C/[C@](C)(O)C1=O,2.16%,
C=CCSSCC=C,-13.7%,
CCCCCn1c(=O)c(C(=O)Nc2c(C)n(C)n(-c3ccccc3)c2=O)c(O)c2ccccc21,-11.3%,
Cc1cccc([C@H](C)c2cnc[nH]2)c1C,3.21%,
COC(=O)c1ccc2[se]c(CC3CCCCC3)c(I)c2c1,1.9%,
CCC(C)C(=O)O[C@@H]1C[C@@]2(C)C(c3ccoc3)OC(=O)CC23OC2(C)O[C@@]14[C@@]1(C)C(CC(=O)OC)C5(C)CC1(O)C(O)(C5OC(=O)C1(C)OC1C)C(OC(C)=O)[C@@]34O2 (some centres not stated),-14.6%,
CC(C)(c1ccc(OC[C@@H]2CO2)cc1)c1ccc(OC[C@H]2CO2)cc1,1.63%,
CCCCn1c(=O)c(C(=O)Nc2ccccc2Cl)c(O)c2ccccc21,26.2%,
O=C1NC(=O)N(c2ccccc2)C(=O)/C1=C/c1ccc([N+](=O)[O-])s1,6.23%,
COc1cc(-n2c(=S)[nH]c3ccc(C)cc3c2=O)c(Cl)cc1Cl,,5.62 µM (active)
CCCCC(=O)N/N=C/c1c(O)n(CC)c(=S)n(CC)c1=O,,3.16 µM (active)
Clc1ccc([C@@H]2C[C@H]3CC[C@@H]2N3)cn1,5.01%,
COc1ccccc1-c1[se]c2ccccc2c1I,-3.29%,

SMILES,"activity, negative = inhibition",Potency
CC(=O)c1c(O)c(C)c(O)c(Cc2c(O)c3c(c(C(=O)/C=C\c4ccccc4)c2O)OC(C)(C)C=C3)c1O,,inactive
COc1cc2c(cc1OC)[C@@H]1C(=O)c3ccc(O)c(CC=C(C)C)c3OC1CO2 (some centres not stated),-2.2%,
Cc1nc2ccccn2c1P(=S)(N1CCCCC1)N1CCCCC1,,11.2 µM (active)
CC[N+](C)(CC)CCC[n+]1c(-c2ccccc2)c2cc(N)ccc2c2ccc(N)cc21,,2.51 µM (active)
C1CC[C@H]([C@@]23C[C@H](C[C@H]4CCCN[C@H]42)[C@@H]2CCCCN2C3)NC1,-7.87%,
CN1C2CC3CC1C(O3)C2O (configuration not stated),7.32%,
C/C(=C\C=C/[C@@H](C)C(=O)O)[C@H]1CN[C@H](C(=O)O)[C@@H]1CC(=O)O,-2.02%,
C[C@H]1CC[C@@]2(NC1)O[C@@H]1C[C@H]3[C@@H]4CC=C5C[C@@H](O)CC[C@]5(C)[C@@H]4CC[C@]3(C)[C@@H]1[C@@H]2C,-5.63% [at 17 µM],
O=C(N/N=C/c1ccc([N+](=O)[O-])o1)c1cc([N+](=O)[O-])cc([N+](=O)[O-])c1O,-5.16%,
Nc1ccc(-c2ccc(N)c(N)c2)cc1N,15.7%,
N#Cc1cc(Br)c(O)c(Br)c1,-13.2%,
O=C(Nc1cccc(F)c1)N1CC[C@@]2(CCCN(C(=O)Oc3ccccc3)C2)C1,-13.3%,
CCN(CC)c1nc(C)cc(OP(=S)(OC)OC)n1,-2.31%,
COC([CH2][Hg])CNC(=O)c1ccccc1OCC(=O)O (configuration not stated),3.54%,
BrC1C(Br)C(Br)C(Br)C(Br)C1Br (configuration not stated),,7.94 µM (active)
O=P1(Oc2ccccc2)CC(O)C(O)C(COCc2ccccc2)O1 (configuration not stated),-5.85%,
ClC(Cl)=C(Cl)C(Cl)=C(Cl)Cl,2.07%,
C=CC#N,10.3%,
CCCCCCCCCCCCCC(=O)O[C@@H]1[C@@H](C)[C@@]2(O)[C@@H](C=C(CO)C[C@]3(O)C(=O)C(C)=C[C@@H]23)[C@@H]2C(C)(C)[C@]12OC(C)=O,,inactive
N[C@H](C(=O)O)c1cc(=O)[nH]o1,-10.3%,
COC1CC(OC2CC[C@@]3(C=O)C4CC[C@]5(C)C(C6=CC(=O)OC6)CC[C@@]5(O)C4CC[C@]3(O)C2)OC(C)C1O (some centres not stated),16.8%,
